Assay outcomes: PubChem BioAssay, ICCB-Longwood Screening Facility, Harvard Medical School
Sa helicase inh = S. aureus DNA helicase inhibition | AID 485395 | purified S. aureus helicase, fluorescence unwinding assay | 120,000 tested, 0.05% active | inhibition, % (concentration not given with the values); in the data active means inhibition above about 25%, passing the limit was not always enough;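 further: 0% = mean of negative control wells and 100% = mean of positive control wells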
Sa growth 42C = blocks Staphylococcus aureus growth. S. aureus RN4220 growth, OD600, 20 h, 42 °C; active compounds read low. relative growth, % (concentration not given with the values). 170,000 tested, 0.53% active. AID 720641;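 active means relative growth at most 50% at the other temperature and 20+ points below 30 °C, or under 10% at both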
Active calls of the source: *; . = not tested or not shown. Most compounds without a hit are left out; they make up all but 0.52% or so of the library.

SMILES	Sa helicase inh	Sa growth 42C
c1ccc(-c2ccc3c(c2)c2c4n3CCN=C4CCC2)cc1	8	-0.2*
O=C(Nc1cccc(C(F)(F)F)c1)Nc1ccc2snnc2c1	.	9.9*
Cc1cccc(OC(=O)c2cc(-c3ccc(C)c(C)c3)on2)c1	.	0.8*
CCC(=O)Nc1c2c(nn1C(C)(C)C)CSC2	-3	104
CCOC(=O)c1nnc(-c2ccc3c(c2)OCO3)o1	-30	85
OC(CNCc1ccccc1)C12CC3CC(CC(C3)C1)C2 (stereo not drawn)	5	94
COc1ccc(-c2nn(C)c3sc(C(=O)NCCCN4CCOCC4)cc23)cc1OC	32	134
CO[C@H]1/C=C/O[C@@]2(C)Oc3c(C)c(O)c4c(O)c(c5c(nc6cc(C)ccn65)c4c3C2=O)NC(=O)/C(C)=C\C=C\[C@H](C)[C@H](O)[C@@H](C)C(O)[C@@H](C)[C@H](OC(C)=O)[C@@H]1C (stereo partly drawn)	.	-0.8*
CC(C)(O/N=C(\C(=O)N[C@@H]1C(=O)N2C(C(=O)[O-])=C(C[n+]3ccccc3)CSC12)c1csc(N)n1)C(=O)O (stereo partly drawn)	.	69
C=CCn1c(=N)n(CC(=O)c2ccc(-c3ccccc3)cc2)c2ccccc21	13	5.3*
CCN1CCc2c(OC)cccc2C1=O	4	94
CC(=O)Oc1ccccc1C(=O)Nc1ccc(C(N)=O)cc1	13	103
O=C(CSc1cccc[n+]1[O-])NC1CCCc2ccccc21 (stereo not drawn)	5	86
COc1cccc(OC)c1/C(O)=C(\C#N)c1nc2ccccc2s1	1	1.4*
CO[C@H]1C[C@H](O[C@H]2[C@H](C)[C@@H](O[C@@H]3O[C@H](C)C[C@H](N(C)C)[C@H]3OC(C)=O)[C@@H](C)C[C@@]3(CO3)C(=O)[C@H](C)[C@@H](OC(C)=O)[C@@H](C)[C@@H](C)OC(=O)[C@@H]2C)O[C@@H](C)[C@@H]1OC(C)=O	.	3.7*
CC1CN(Cc2csc(Nc3ccccc3)n2)CC(C)O1 (stereo not drawn)	12	0.7*
C[C@@H](O)[C@H]1C(=O)N2C(C(=O)O)=C(SCCN=CN)C[C@H]12	.	29*
CC[C@@H]1OC(=O)C[C@H](O)[C@@H](C)[C@@H](O[C@@H]2O[C@H](C)[C@@H](O[C@H]3C[C@@](C)(O)[C@@H](O)[C@H](C)O3)[C@H](N(C)C)[C@H]2O)[C@@H](C=O)C[C@@H](C)C(=O)/C=C/C(C)=C\[C@@H]1CO[C@H]1O[C@@H](C)[C@H](O)[C@H](OC)[C@@H]1OC	.	-1.0*
COc1ccc2[nH]c(C)cc(=S)c2c1	12	83
Cc1cc(OC(=O)c2cc(-c3ccc4c(c3)OCCO4)on2)ccc1Cl	.	110
COC(=O)C(C#N)=C1CCCC1	1	82
Cc1cc(C(C)(C)CC(C)(C)C)ccc1OCCOCC[N+](C)(C)Cc1ccccc1	.	0.9*
Cc1ccc(S(=O)(=O)c2nc(-c3ccccc3)oc2S(=O)(=O)c2ccc(C)cc2)cc1	19	92
Cc1c(Cl)sn(-c2ccc(Cl)cc2)c1=O	11	-1.2*
COc1cccc(Cn2nnc3c(=O)[nH]c(C4CCN(C(=O)c5ccccc5)CC4)nc32)c1	8	0.8*
SMILES	Sa helicase inh	Sa growth 42C
CCOc1ccc(C(=O)N(C)Cc2ccc(OC)cc2OC)cc1	-2	58
Cc1nc2nc[nH]n2c(=O)c1NC(=O)NC1CCCC1	19	84
CCN(CC)c1nc(N)c2c(N)nc3c(c2c1C#N)C(=O)CN3Cc1ccccc1	-14	104
N#C/C(=C/c1ccco1)c1ccc(Br)cc1	-4	22*
CCN(CC)C(=O)CSc1nnc2c(n1)[nH]c1ccc(C(C)C)cc12	0	62
CCN1CCN(c2ccc(Nc3ccnc4cc5ccccc5cc34)cc2)CC1	48*	98
CC(C)c1ccc2[nH]c(O)c(N=NC(=O)c3nn(C)c(=O)c4ccccc34)c2c1	10	90
Clc1cccc(Cl)c1OCCCn1ccnc1	-19	103
CCOC(=O)c1cc2ncc(C(F)(F)F)cc2s1	.	93
O=C(CSc1nncn1-c1ccccc1)c1ccc(S(=O)(=O)N2CCCC2)cc1	-3	96
COc1ccc(N2CC(NC(=O)Cc3cccs3)CC2=O)cc1 (stereo not drawn)	.	109
O=C1CCCc2c1cc(-c1ccccc1)n2-c1cccnc1	13	.
O=c1[nH]c(=O)n(C2C[C@@H](O)[C@@H](CO)O2)cc1F (stereo partly drawn)	.	-0.7*
O=C(Cn1cnc2sccc2c1=O)N1CCCC1c1ccc2c(c1)OCCCO2 (stereo not drawn)	-5	82
Cc1ccc(S(=O)(=O)Nc2c(O)c3ccccc3oc2=O)c(C)c1	-26	114
CCn1c(N)c(C(=O)COC(=O)c2ccc(S(=O)(=O)C(F)F)cc2)c(=O)[nH]c1=O	-5	93
CC[n+]1ccc(C)c2ccccc21	2	99
COCCn1cnnc1SCC(=O)C12CC3CC(CC(C3)C1)C2	8	108
COCCN=Cc1cc(Br)cc(Br)c1O	0	41
Cc1c(-c2ccccc2)cc2ccccn12	-18	4.3*
CN(C)C(=O)CSc1nc2scc(-c3ccccc3)c2c(=O)[nH]1	-58	86
OC(CNCc1ccc(-c2ccccc2Cl)o1)c1ccccc1 (stereo not drawn)	6	132
CCn1cc(C(=O)N2CCC(C(=O)OC)CC2)c(=O)c2ccc(C)nc21	-14	99
CCCc1nnc(SCC(=O)c2ccccc2)o1	3	102
Cc1[nH]ccc(=O)c1OC(C)C(N)=O (stereo not drawn)	.	104
SMILES	Sa helicase inh	Sa growth 42C
Oc1ccccc1C(Nc1ccccn1)c1ccc2cccnc2c1O (stereo not drawn)	1	4.8*
CCOC(Cn1c(Cc2ccccc2)nc2ccccc21)OCC	-3	115
CSCCC(N)c1nc2ccccc2[nH]1 (stereo not drawn)	-20	90
CN(C)c1cccc(C(=O)NO)c1	-45	100
Cn1nnnc1SCC1=C(C(=O)O)N2C(=O)C(NC(=O)C(OC=O)c3ccccc3)C2SC1 (stereo not drawn)	.	-0.7*
Cc1ccnc2nc(NC(=O)c3cccnc3)nn12	15	79
Nc1ccc2c3c(cccc13)C(=O)N(c1ccccc1)C2=O	-127	95
CCOC(=O)C1=C(O)c2ccccc2C1=O	4	122
CC(NC(=O)c1ccccc1)c1ccccc1 (stereo not drawn)	15	115
CCC(C(=O)NC1CCC(C)CC1)n1sc2ccccc2c1=O (stereo not drawn)	4	119
Nc1ccccc1NCCc1ccccc1	-75	9.1*
CCOC(=O)c1oc2ccccc2c1CO	10	-0.7*
COc1cccc2sc(Nc3sc4c(c3C(N)=O)CCCC4)nc12	-2	1.1*
CCCCSc1nc2c(c(C(F)(F)F)c1C#N)CCC2	9	109
